Results on five molecules are retold here after PubChem BioAssay AID435022 (Sanford-Burnham Center for Chemical Genomics, 2010).

Each structure is given as a SMILES string. In all, about 330,000 compounds went through this assay and about 1,100 (0.33%) were called active. Rule as the data show it: active = inhibition above about 35%; inactive = the rest. The full list was thinned out, with actives kept by preference.

This assay in a line: lowers stimulated NF-kB luciferase signal in 697 B cells – cell-based, luminescence, uHTS, B-cell NF-kB inhibitor project, primary screen (AID 435022). The conditions noted are these: 697 B-cell NF-kB luciferase reporter, PMA/ionomycin, 16 h; at 4 µM; active compounds read high. Background: Reporter assays use an easily measured gene product as a stand-in for the process of interest.
As a reminder, the inhibition is the drop in the measured response relative to a control, in per cent. Regarding `CCCCCCCCCCCCn1ccc(=N)cc1`, the inhibition is 90.6% (active).
Consider `COc1cc(-n2c(=S)[nH]c3ccc(C)cc3c2=O)c(Cl)cc1Cl`, for which the inhibition is -21.6% (inactive).
The same measure for `COC(=O)COc1cc(C)cc2oc(=O)c3c(c12)CCCC3`: 13.3% (inactive); for `CN1C2C=C(N(C(=O)c3ccc(Cl)cc3)c3ccccc3)CC1CC2` (stereo not given): -2.33% (inactive); for `CCOc1ccc(C2SCC(=O)Nc3c2c(C)nn3C2CCOC(C)(C)C2)cc1` (stereo not given): 24.3% (inactive).
